Values joined by “and” are separate entries in the source; they are usually repeats but may differ in a detail not shown here. Equal values may be shown once. More than one record can exist for a structure, and the calls need not agree. Active and inactive are the calls of the source. Unless noted, the rule behind the calls is not given here.
What was measured:
[1] = stimulators of nuclear beta-catenin in C2C12, primary screen, imaging, WNT3A-conditioned medium, mouse C2C12, NPC library (AID 1117326; in the data active = nuclear beta-catenin stimulation mostly above about 4.2%, no sharp cut-off; inactive = mostly below about 10%); conditions: stronger effect = higher value
[2] = stimulators of insulin release from INS-1E, primary screen, cell-based, 5 mM glucose, NPC library (AID 1117329;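 active = compound raises insulin release from rat beta cells at 5 mM glucose, no numeric limit stated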); conditions: rat INS-1E insulin secretion, at 10 µM, stronger effect = higher value
[3] = growth inhibition of GSK3B-pretreated HCT116 cells – cell-based, CellTiter-Glo, 0.2 to 20 µM (AID 1117336;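 active = compounds lowering colon cancer cell viability after pretreatment blocking the GSK3B kinase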); conditions: HCT116 viability after GSK3B inhibitor, at 20 µM, stronger effect = higher value
[4] = inhibition of endothelial tube formation, primary screen, imaging, VEGF stimulated, CD31 staining, tube area, NPC library (AID 1117340;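 active = compound that reduces growth-factor-driven endothelial tube area in a mixed cell culture, no cutoff stated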); conditions: VEGF-stimulated ADSC/ECFC co-culture, at 10 µM, stronger effect = higher value
[5] = glucagon-like peptide 1 release enhancers, primary assay, NCI-H716 cell line, NPC library (AID 1117341;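 active = compound raises GLP1 secretion from the human gut endocrine cells, with no numeric limit stated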); conditions: NCI-H716 cells, at 10 µM, stronger effect = higher value
[6] = HCT116 colon cancer cell growth inhibition, primary screen, CellTiter-Glo luminescence, NPC library (AID 1117342;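 active = compounds that lower survival of HCT116 colon cancer cells in the luminescence readout, no numeric limit stated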); conditions: at 20 µM (top of the series)
[7] = CellTiter-Glo luminescent readout of SW480 viability loss, NPC library primary (AID 1117343;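 active = compounds that lower viability of the colon cancer cells in the luminescence readout, with no numeric limit stated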); conditions: CellTiter-Glo luminescence; at 20 µM (top of the series)
[8] = decreased DLD-1 cellular survival, CellTiter-Glo luminescent readout, NPC compound collection, primary HTS (AID 1117346;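 active = compounds that lower survival of DLD-1 colon cancer cells in the luminescence readout, no cutoff given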); conditions: DLD-1 viability, CellTiter-Glo luminescence; at 20 µM (top of the series)
[9] = circadian clock period modulators, cell-based, LOPAC library, luminescence reporter (AID 2774); conditions: circadian reporter cells, at 7 µM, actives lie on both sides;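 note: values are relative to mean of DMSO wells on each plate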
[10] = Cy5 fluorescence quenching or enhancement artefacts, artefact control for HCV NS3 helicase inhibitor project, biochemical, LOPAC1280 (AID 687037); conditions: Cy5-DNA-NS3h complex fluorescence interference counterscreen
[11] = molecular target: 6-phosphogluconate dehydrogenase, decarboxylating (Homo sapiens) (UniProt P52209); test: 6PGD enzyme inhibitors, primary screen, biochemical, human, recombinant enzyme, NADPH absorbance (AID 1159550;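 active = at least 20% inhibition of 6-phosphogluconate dehydrogenase activity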); conditions: recombinant 6PGD, NADPH absorbance 341 nm; at 10 µM; stronger effect = higher value
Chain of 6-phosphogluconate dehydrogenase, decarboxylating (Homo sapiens) (P52209 whole entry, looked up): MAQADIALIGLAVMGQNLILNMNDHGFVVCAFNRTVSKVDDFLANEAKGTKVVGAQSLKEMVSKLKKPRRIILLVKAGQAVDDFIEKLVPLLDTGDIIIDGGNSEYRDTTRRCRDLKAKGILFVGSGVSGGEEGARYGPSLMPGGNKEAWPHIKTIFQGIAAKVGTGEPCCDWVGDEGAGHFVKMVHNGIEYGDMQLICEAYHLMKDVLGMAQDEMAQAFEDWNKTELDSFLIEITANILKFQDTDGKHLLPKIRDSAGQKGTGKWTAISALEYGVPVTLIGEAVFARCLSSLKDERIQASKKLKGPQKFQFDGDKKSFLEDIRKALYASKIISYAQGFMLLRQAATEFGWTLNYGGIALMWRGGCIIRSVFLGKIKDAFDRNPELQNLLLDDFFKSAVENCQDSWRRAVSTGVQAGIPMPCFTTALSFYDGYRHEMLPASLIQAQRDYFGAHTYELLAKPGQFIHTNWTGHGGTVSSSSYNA

[12] = differential killing of epithelial or mesenchymal cells, primary screen, imaging, PC-3E GFP, TEM4-18 mCherry, co-culture (AID 1345086;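 active = compounds killing one labelled cell type while sparing the other, by normalised counts and ratio limits, not self-fluorescent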;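 for all read-outs here: cells exposed to compound for 72 h before imaging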;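 for red/green cell ratio (normalised): normalised mesenchymal count divided by normalised epithelial count so high means epithelial killing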); conditions: imaging cell counts, at 1 µM; for red/green cell ratio (normalised): actives lie on both sides
[13] = sensitizers of A549 cells to miR-34 induction, primary screen, imaging, A549 dox-inducible miR-34, nuclei and caspase counts (AID 1347080;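 active = compounds whose cell count with miR-34 switched on is under 0.7 times the count with it off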); conditions: A549 miR-34 inducible, Hoechst nuclei count, 48 h
[14] = survival rescue of mitochondrial mutant cells in low glucose, primary screen, MELAS cybrids, Rieske KO mouse fibroblasts, CellTiter-Glo (AID 1508586;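 active = mean z-score across replicates of 1.96 or higher in either the MELAS or the Rieske mutant cell line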;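 note: z relative to plate mean and SD of compound and empty wells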)
[15] = molecular target: NAD(+) hydrolase SARM1 (Homo sapiens) (UniProt Q6SZW1); test: SARM1 TIR NADase inhibitors, cell lysate, NAD-Glo luminescence (AID 1508614;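 active = compound whose remaining NAD level is above about 45 nM, limit read from the data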;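 note: higher remaining NAD means stronger inhibition of SARM1 NADase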); conditions: SAM-TIR HEK293T lysate NADase, at 1 µM, stronger effect = higher value
Chain of NAD(+) hydrolase SARM1 (Homo sapiens) (Q6SZW1 whole entry, looked up): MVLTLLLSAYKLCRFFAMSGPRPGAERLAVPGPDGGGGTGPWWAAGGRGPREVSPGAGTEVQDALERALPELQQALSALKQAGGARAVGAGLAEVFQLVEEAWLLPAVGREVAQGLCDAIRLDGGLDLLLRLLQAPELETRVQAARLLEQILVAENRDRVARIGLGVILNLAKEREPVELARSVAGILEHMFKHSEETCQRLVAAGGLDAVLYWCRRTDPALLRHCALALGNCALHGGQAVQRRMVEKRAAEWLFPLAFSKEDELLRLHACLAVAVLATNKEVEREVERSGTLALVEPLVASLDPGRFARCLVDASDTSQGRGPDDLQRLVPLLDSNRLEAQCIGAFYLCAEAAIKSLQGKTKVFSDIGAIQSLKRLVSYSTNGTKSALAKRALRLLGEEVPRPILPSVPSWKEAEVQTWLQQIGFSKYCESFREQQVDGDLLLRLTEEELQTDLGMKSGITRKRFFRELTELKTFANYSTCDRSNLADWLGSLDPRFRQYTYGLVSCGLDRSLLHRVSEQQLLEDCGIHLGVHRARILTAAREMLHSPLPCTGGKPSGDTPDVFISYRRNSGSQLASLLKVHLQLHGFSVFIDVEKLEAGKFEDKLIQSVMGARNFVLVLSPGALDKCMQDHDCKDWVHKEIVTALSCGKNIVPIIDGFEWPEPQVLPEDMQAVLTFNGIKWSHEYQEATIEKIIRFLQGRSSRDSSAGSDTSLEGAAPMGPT

[16] = viability rescue of complex I mutant cybrids, primary screen, cell-based, galactose medium, ATP luminescence (AID 1645843;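 active = z-score of at least 1.8 in each of two replicates, scored against plate mean and spread of sample wells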;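 note: positive z means more ATP and so rescue of galactose-driven cybrid death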); conditions: complex I mutant cybrid cells, 72 h, stronger effect = higher value
[17] = polyglutamine-triggered caspase-3 activation inhibitors, cell-based (AID 1583); conditions: polyglutamine-induced caspase-3 activation, cell assay; stronger effect = higher value;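 tested at 10 µM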
[18] = suppressors of polyQ aggregation in yeast, 75Q-TubU reporter (AID 1593); conditions: Yeast 75Q polyglutamine aggregation reporter
[19] = tested on: Aerobactin synthetase IucA (Klebsiella pneumoniae hvKP1); test: Biochemical IucA enzyme inhibition primary screen of the Spectrum library (AID 1346200); conditions: malachite green pyrophosphate, A620, at 8 µM, stronger effect = lower value;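 note: 100% = wells without compound and 0% = wells lacking enzyme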
[20] = molecular target: Mitogen-activated protein kinase 7 (Homo sapiens) (UniProt Q13164); test: ERK5 transactivation activators in reporter cells, primary screen, cell-based, HTS (AID 1508626;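 active = luciferase signal above three times the same-plate solvent-only control wells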;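 note: luciferase driven by Gal4-ERK5 fusion binding five Gal4 sites before minimal TATA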); conditions: HeLa Gal4-ERK5 transactivation, 18 h, at 5 µM, stronger effect = higher value
Chain of Mitogen-activated protein kinase 7 (Homo sapiens) (Q13164 whole entry, looked up, the tested form may be a part): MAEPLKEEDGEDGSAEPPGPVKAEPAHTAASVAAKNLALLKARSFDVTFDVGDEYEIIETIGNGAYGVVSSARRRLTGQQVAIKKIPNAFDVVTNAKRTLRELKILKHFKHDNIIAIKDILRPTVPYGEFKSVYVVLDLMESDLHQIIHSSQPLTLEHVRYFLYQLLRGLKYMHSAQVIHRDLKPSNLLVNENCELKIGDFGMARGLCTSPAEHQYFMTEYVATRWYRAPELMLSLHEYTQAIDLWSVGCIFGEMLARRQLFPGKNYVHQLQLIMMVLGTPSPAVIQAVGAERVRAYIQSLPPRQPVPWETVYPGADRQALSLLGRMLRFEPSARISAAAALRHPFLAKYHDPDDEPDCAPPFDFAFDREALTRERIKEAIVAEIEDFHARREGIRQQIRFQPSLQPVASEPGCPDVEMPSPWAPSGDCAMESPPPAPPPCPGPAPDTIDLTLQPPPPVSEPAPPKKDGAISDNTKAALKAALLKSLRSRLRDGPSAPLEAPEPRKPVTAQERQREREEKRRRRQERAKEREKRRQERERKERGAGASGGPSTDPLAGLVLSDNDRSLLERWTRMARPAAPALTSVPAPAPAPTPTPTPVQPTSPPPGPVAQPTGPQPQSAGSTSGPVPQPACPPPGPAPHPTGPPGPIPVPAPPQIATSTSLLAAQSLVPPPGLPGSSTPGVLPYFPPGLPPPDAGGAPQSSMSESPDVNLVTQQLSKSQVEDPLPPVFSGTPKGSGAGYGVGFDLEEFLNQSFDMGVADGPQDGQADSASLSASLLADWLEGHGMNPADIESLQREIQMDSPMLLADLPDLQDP

[21] = measured here: epithelial PC-3E GFP cell survival
[22] = measured here: mesenchymal TEM4-18 mCherry cell survival
[23] = measured here: relative caspase fold change +Dox/-Dox
[24] = measured here: total cells with miR-34 induction, stronger effect = lower value
[25] = measured here: total cells without miR-34 induction
[26] = MELAS cybrid survival, CellTiter-Glo 48 h, stronger effect = higher value
[27] = Rieske KO mouse fibroblast survival, CellTiter-Glo 72 h

CC(C)=C[C@@H]1[C@@H](C(=O)OCc2coc(Cc3ccccc3)c2)C1(C)C
nuclear beta-catenin stimulation ([1]; at 10 µM): 0.3% (inactive) | nuclear beta-catenin stimulation ([1]; stimulation, at 2 µM): 0.4% | insulin secretion stimulation [2]: -3.4% (inactive) | viability decrease [3]: 14.7% (inactive) | tube area decrease [4]: 12.6% (inactive) | GLP1 secretion stimulation [5]: -0.4% (inactive) | inhibition of viability [6]: 12.9% (inactive) | viability decrease (inhibition) [7]: 87.8% (active) | viability decrease (inhibition) [8]: 23.4% (inactive)

O=C(O)c1nn(Cc2ccc(Cl)cc2Cl)c2ccccc12
period change [9]: -0.065 h (inactive) | fluorescence ratio (interference) [10]: 1 (inactive) | nuclear beta-catenin stimulation ([1]; at 10 µM): 1.4% (inactive) | nuclear beta-catenin stimulation ([1]; stimulation, at 2 µM): 4.8% | insulin secretion stimulation [2]: 4.2% (inactive) | viability decrease [3]: 31.1% (inactive) | tube area decrease [4]: -29.5% (inactive) | GLP1 secretion stimulation [5]: 4.9% (inactive) | inhibition of viability [6]: 19.6% (inactive) | viability decrease (inhibition) [7]: 24.5% (inactive) | viability decrease (inhibition) [8]: 3.6% (inactive) | inhibition [11]: 4.63% (inactive) | red/green cell ratio (normalised) [12]: 0.98 (inactive) | normalised cell number [12, 21]: 0.85 | normalised cell number [12, 22]: 0.83 | fold change ([13]; stronger effect = lower value): 1.1 (inactive) and 0.951 (inactive) and 0.966 (inactive) | fold change [13, 23]: 0.953 and 0.659 and 0.627 | cell count [13, 24]: 10200 and 7460 and 7860 | cell count [13, 25]: 9270 and 7840 and 8130 | z-score [14, 26]: -0.0995 (inactive) | z-score [14, 27]: -0.0829 | remaining NAD [15]: 10 nM (inactive) | z-score [16]: 2.35 (active) and 0.985 (inactive)

CCCC(C)(COC(N)=O)COC(=O)NC(C)C (configuration not stated)
inhibition [17]: 17.5% | score [18]: 1.44 | period change [9]: 0.065 h (inactive) | fluorescence ratio (interference) [10]: 1 (inactive) | nuclear beta-catenin stimulation ([1]; at 10 µM): 0.1% (inactive) | nuclear beta-catenin stimulation ([1]; stimulation, at 2 µM): -0.6% | insulin secretion stimulation [2]: 3.4% (inactive) | viability decrease [3]: -38.7% (inactive) | tube area decrease [4]: 14.3% (inactive) | GLP1 secretion stimulation [5]: -1.3% (inactive) | inhibition of viability [6]: -14.1% (inactive) | viability decrease (inhibition) [7]: -5.3% (inactive) | viability decrease (inhibition) [8]: -12.4% (inactive) | inhibition [11]: -0.85% (inactive) | red/green cell ratio (normalised) [12]: 1.05 (inactive) | normalised cell number [12, 21]: 1.17 | normalised cell number [12, 22]: 1.23 | activity remaining [19]: 115% (inactive) | fold change ([13]; stronger effect = lower value): 0.952 (inactive) and 0.896 (inactive) and 0.902 (inactive) | fold change [13, 23]: 1.07 and 1.02 and 3.4 | cell count [13, 24]: 10700 and 9140 and 11300 | cell count [13, 25]: 11200 and 10200 and 12600 | z-score [14, 26]: 0.305 (inactive) | z-score [14, 27]: 0.223 | remaining NAD [15]: 10 nM (inactive) | luciferase signal [20]: 40 AU (inactive) | z-score [16]: 1.27 (inactive)

O=[N+]([O-])/N=C1\NCCN1Cc1ccc(Cl)nc1
nuclear beta-catenin stimulation ([1]; at 10 µM): 0.9% (inactive) | nuclear beta-catenin stimulation ([1]; stimulation, at 2 µM): 1.2% | insulin secretion stimulation [2]: -1.2% (inactive) | viability decrease [3]: -10.2% (inactive) | tube area decrease [4]: -4.1% (inactive) | GLP1 secretion stimulation [5]: -2% (inactive) | inhibition of viability [6]: 9.4% (inactive) | viability decrease (inhibition) [7]: 27.9% (inactive) | viability decrease (inhibition) [8]: -0.3% (inactive) | inhibition [11]: -7.9% (inactive)

NCC(O)c1ccc(O)cc1 (configuration not stated)
inhibition [17]: -11.8% | score [18]: 1.11 | period change [9]: -0.025 h (inactive) | fluorescence ratio (interference) [10]: 1 (inactive) | nuclear beta-catenin stimulation ([1]; at 10 µM): -0.4% (inactive) | nuclear beta-catenin stimulation ([1]; stimulation, at 2 µM): 0.8% | insulin secretion stimulation [2]: -2.1% (inactive) | viability decrease [3]: -4.35% (inactive) | tube area decrease [4]: -17.5% (inactive) | GLP1 secretion stimulation [5]: 1.6% (inactive) | inhibition of viability [6]: -5% (inactive) | viability decrease (inhibition) [7]: 18.2% (inactive) | viability decrease (inhibition) [8]: 1.65% (inactive) | inhibition [11]: 8.94% (inactive) | red/green cell ratio (normalised) [12]: 1 (inactive) | normalised cell number [12, 21]: 0.98 | normalised cell number [12, 22]: 0.97 | activity remaining [19]: 125% (inactive) | z-score [14, 26]: -0.301 (inactive) and 0.485 (inactive) | z-score [14, 27]: -0.195 and -0.00807 | remaining NAD [15]: 10 nM (inactive) | luciferase signal [20]: 80 AU (inactive) | z-score [16]: 0.63 (inactive) and -0.045 (inactive)
